FLuc counter: qHTS profiling assay for firefly luciferase inhibitor/activator using purifed enzyme and Km concentrations of substrates (counterscreen for miR-21 project); Luciferin 4-monooxygenase (Photinus pyralis), P08659; purified FLuc, Km substrates, luminescence inhibition; Potency, µM (titrated, usually from 57.5 µM), usual class: inhibitors; 6.9% of 360,000 active; AID 588342, 2011; note: nearly all actives have a fitted effect of over 55% in size
Target sequence (P08659 whole entry, looked up): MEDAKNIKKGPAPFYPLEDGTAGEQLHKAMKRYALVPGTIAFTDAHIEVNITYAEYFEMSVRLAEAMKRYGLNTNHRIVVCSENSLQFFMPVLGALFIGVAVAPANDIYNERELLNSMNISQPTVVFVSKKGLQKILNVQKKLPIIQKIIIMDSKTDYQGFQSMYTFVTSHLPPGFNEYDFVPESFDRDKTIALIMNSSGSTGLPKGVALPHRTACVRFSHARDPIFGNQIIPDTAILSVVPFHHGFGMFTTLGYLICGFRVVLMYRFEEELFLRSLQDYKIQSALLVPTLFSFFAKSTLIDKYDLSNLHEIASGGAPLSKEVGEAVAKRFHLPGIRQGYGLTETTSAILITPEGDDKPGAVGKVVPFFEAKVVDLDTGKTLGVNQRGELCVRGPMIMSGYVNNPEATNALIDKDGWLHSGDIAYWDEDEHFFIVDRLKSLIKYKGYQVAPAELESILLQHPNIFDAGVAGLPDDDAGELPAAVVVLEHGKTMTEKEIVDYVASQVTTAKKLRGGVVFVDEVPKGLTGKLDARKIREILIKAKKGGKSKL
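Purified P. pyralis luciferase, 10 nM final, with Km-level 10 uM D-luciferin and 10 uM ATP in 50 mM Tris acetate pH 7.5, 10 mM Mg acetate, 0.01% Tween-20, 0.05% BSA; 6-point qHTS titration about 60 µM downward; luminescence read.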
ELG1 genotox: qHTS screen for small molecules that induce genotoxicity in human embryonic kidney (HEK293T) cells expressing luciferase-tagged ELG1 | 1.3% of 330,000 active | Potency, µM (highest dose often 46 µM), most hits filed as activators | AID 504466, 2011 | HEK293T ELG1-luciferase reporter, luminescence, 16 h; note: nearly all actives have a fitted effect of over 60% in size
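Genotoxicity was scored as increased ELG1-luciferase reporter signal, measured by ONE-Glo luminescence (30 min, room temperature). Compound or vehicle exposure of the HEK293T reporter cells lasted 16 hr at 37°C.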
Rab9 prom act: qHTS Assay for Rab9 Promoter Activators. Huh7 Rab9 promoter-luciferase reporter, luminescence, 24 h. Potency, µM (titrated, usually from 9.22 µM), usual class: activators. 2.8% of 320,000 active. AID 485297, 2010; note: nearly all actives have a fitted effect of over 60% in size
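Luciferase signal after 10 min detection reagent at ambient indicates Rab9 promoter upregulation; stably transfected Huh7 cells were treated 24 h with compound in DMSO at 37 °C, 5% CO2.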
NPC1 prom act: qHTS Assay for NPC1 Promoter Activators; 2.4% of 320,000 active; Huh7 NPC1 promoter luciferase reporter, 24 h; Potency, µM (doses to about 9.22 µM), actives largely listed as activators; note: nearly all actives have a fitted effect of over 60% in size
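Stably transfected Huh7 (NPC1 promoter→luciferase), 1500 cells/well in Opti-MEM + 10% FBS, 2 h settle, then compound 24 h at 37 °C. Luminescence after 10 min with Amplite reagent.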
SMN2 splice up: qHTS Assay for Enhancers of SMN2 Splice Variant Expression | HEK293 SMN2-luciferase splicing reporter, luminescence, 30-36 h | Potency, µM (top dose mostly 46.1 µM), usual class: activators | 2.8% of 210,000 active | AID 1458, 2008; note: nearly all actives have a fitted effect of over 55% in size
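qHTS luciferase splicing reporter: luminescence rises when SMN2 exon 7 is included in transfected HEK293 cells. Compound exposure lasted 30-36 h at 37C, with 4.5 mM final sodium butyrate as control, followed by a ONE-Glo read.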
Hits are given with their value; n = inactive; u = inconclusive; x = not tested or not shown; [ ] = dose if it differs, or a comment. Shown are actives, neighbours in structure and some others; about 7.4% of the full set was active somewhere. Calls come from the whole dose curve; as a rule, active = well fitted curve in the direction sought with a large enough effect; inconclusive = small, poorly fitted or top-dose-only effect, or another doubt; inactive = no such curve, though single readings can be large; an effect the other way counts as inactive or inconclusive.

SMILES	FLuc counter	ELG1 genotox	Rab9 prom act	NPC1 prom act	SMN2 splice up
CC(C)C(=O)Nc1ccc2nn(-c3ccccc3)nc2c1	0.67µM	1.2µM	0.14µM	0.22µM	7.9µM
COC(=O)C/C=C/[C@@H](C)[C@H](NC(=O)OCC(Cl)(Cl)Cl)c1cccc(OC)c1	x	x	x	x	n
COc1ccc(-n2nc(C(=O)NCC(=O)N3CC(C)CC(C)C3)c3ccccc3c2=O)c(OC)c1 (stereo unspecified)	u	n	n	n	x
Cc1ccc(C(=O)Nc2cc(C)c(OCC(=O)N3CCOCC3)c(C)c2)cc1	0.67µM	u	2.8µM	u	11µM
COc1ccc(NC(=O)c2cc(F)c(F)cc2Cl)cc1Cl	13µM	u	u	u	x
C/C(=N\NC(=O)COc1ccc(C)cc1C(C)C)c1ccc(-n2ccnc2)cc1	1.9µM	n	n	n	n
Clc1ccccc1Cn1nnc(-c2cccs2)n1	15µM	18µM	3.5µM	3.2µM	13µM
Cc1cccc(N/C=C/C(=O)c2cccs2)c1C	0.338µM	1.84µM	u	n	2µM
Cc1cc(=O)oc2c(C)c(OCC(=O)N3CCN(c4cccc(Cl)c4)CC3)ccc12	n	n	n	n	x
CC1Oc2ccccc2C=C1/C=N/NC(=O)c1ccncc1 (stereo unspecified)	16.9µM	n	n	n	x
COc1cccc2c1C(=O)O/C2=C/c1ccc2c(c1)OCO2	0.107µM	u	u	u	u
O=C(Cc1ccccc1I)Nc1ccccc1	x	x	x	x	n
CC(=O)c1ccccc1NC(=O)CCCNC(=O)c1ccc(Cl)cc1	n	n	n	n	x
CCOc1ccc(C2=NNC(c3cccs3)=Nc3ccc(OC)cc32)cc1	21.3µM	n	n	n	n
O=C(/C=C/NNC(=O)c1ccccc1)c1ccc(Br)cc1	26.9µM	u	n	n	n
O=[N+]([O-])c1ccc2nc(-c3ccccc3[N+](=O)[O-])[nH]c2c1	u	n	n	n	n
CC(C)(C)n1ncc2c(=O)n(CC(=O)NC3CCCCC3)cnc21	u	u	u	u	n
CCN(CC)S(=O)(=O)c1cc(NC(=O)c2cc(-c3ccccn3)nc3ccccc23)ccc1C	n	n	n	n	n
CCOc1cnc(-c2ccccc2F)o1	17µM	n	n	n	n
O=C(Cn1cc(S(=O)(=O)Cc2ccc(F)cc2)c2ccccc21)NCc1ccccc1	n	x	x	x	x
CCC(C(=O)NC(C)(C)C)N(C(=O)Cn1nnc(-c2ccccc2F)n1)c1cccc2c1CCCC2 (stereo unspecified)	n	n	n	n	n
Cc1ccc(C(=O)Nc2nc(=O)[nH]s2)cc1	24µM	n	n	n	n
C[C@@]12CCC(OC(=O)c3ccccc3)CC1CCc1ccccc12 (stereo partly specified)	x	x	x	x	n
CCc1nnc(/N=C/c2c(O)n(-c3ccc(Cl)cn3)c(=O)c3ccccc23)s1	2.7µM	n	n	n	n
N/C(Cc1ccc(Cl)cc1Cl)=N\OC(=O)c1cccs1	n	n	n	n	n
SMILES	FLuc counter	ELG1 genotox	Rab9 prom act	NPC1 prom act	SMN2 splice up
CCOC(=O)N1CCN(C(=O)C2CCCN(S(=O)(=O)c3ccc(C)cc3)C2)CC1 (stereo unspecified)	n	n	n	n	n
Cc1cc(C(=O)CSc2nnc(-c3ccc4c(c3)OCO4)o2)c(C)n1-c1ccc(F)cc1	n	n	n	n	n
Cc1ccccc1CN1C[C@@H]2C[C@@H](c3cnc(N4CCOCC4)s3)N3CCC[C@@]23C1=O	n	n	n	n	16µM
Cc1ccc(Nc2nc(CSc3nnc(-c4cccnc4)n3-c3ccccc3C)cs2)cc1	11µM	n	n	n	n
Cc1ccccc1C(=O)Nc1nnc(SCC(=O)NCc2ccco2)s1	1.7µM	2.9µM	1.8µM	1.8µM	x
CCOc1ccc(/C=C/C(=O)c2ccccc2)cc1OC	4.3µM	u	u	u	n
COc1ccc(C(=O)Nc2nc3ccccc3[nH]2)cc1OC	15µM	u	2.8µM	2.8µM	11µM
Cn1c(NC(=O)c2ccc(F)cc2)nc2ccccc21	3.01µM	u	3.98µM	3.55µM	x
COc1ccc(CN2COc3ccc4c(-c5ccccc5)cc(=O)oc4c3C2)cc1OC	n	x	x	x	n
Cc1ccn2c(Nc3ccccc3)c(-c3c[nH]c4ccccc34)nc2c1	n	x	x	x	11µM
Cc1cnc2c(c1)C(=O)c1ccccc1-2	n	n	n	n	x
C/C(=N\Nc1ccccn1)c1ccc(OC(F)F)cc1	15µM	u	n	n	n
CCC1=C2CC[C@H]3C(=O)N(c4ccccc4)C(=O)[C@H]3[C@H]2[C@@]2(Cc3ccccc3)C(=NCC3CC3)OC(=O)N2C1=O	x	x	x	x	n
Cc1ccc(-c2onc(C)c2C)cc1S(=O)(=O)NCc1ccc(N(C)C)cc1	n	x	x	x	x
O=C(c1cnn(-c2nc3ccccc3s2)c1)c1ccccc1O	3.01µM	u	u	3.55µM	n
O=C(Nc1nc2c(F)cc(F)cc2s1)c1ccccn1	0.67µM	9.2µM	0.1µM	0.11µM	2.8µM
CCCOC(=O)c1cc(-c2ccc(C=O)o2)ccc1Cl	u	n	n	n	u
CCCc1cc2c(=O)c(-c3ccccn3)coc2cc1OC	4.78µM	u	1.58µM	2µM	u
Cc1ccc(C2=NN(S(C)(=O)=O)C(c3ccc4nccnc4c3)C2)cc1 (stereo unspecified)	u	u	u	u	13µM
Cc1ccc(C(=O)Nc2ccccc2C(=O)O)cc1NC(=O)COc1c(C)cccc1C	13µM	n	n	n	n
CCOC(=O)c1ccccc1NC(=O)COC(=O)C1CCCC1	n	n	n	n	x
CC1=NN(c2ccccc2)C(=O)/C1=C\c1cc(C)n(-c2cccnc2)c1C	2.7µM	n	n	n	x
CCn1ccc(C(=O)Nc2ccc(Cl)cn2)n1	19µM	u	4µM	3.2µM	u
CC(C)c1ccc(NC(=S)NNC(=O)c2cccs2)cc1	21µM	u	u	u	u
CN(C)S(=O)(=O)N(CC(=O)NCCSCc1c(F)cccc1Cl)c1ccccc1	n	x	x	x	n
SMILES	FLuc counter	ELG1 genotox	Rab9 prom act	NPC1 prom act	SMN2 splice up
N/C(=N\OC(=O)Cc1ccccc1)c1cccnc1	n	n	n	n	n
NC(=O)NC(=O)c1nccnc1C(=O)O	n	n	n	n	x
O=C(O)CCCCCn1c(SCc2cc(=O)n3cc(Cl)ccc3n2)nc2ccsc2c1=O	n	n	n	n	n
CCOC(=O)CSc1nc2cc(C)ccc2cc1C#N	u	u	1.3µM	0.71µM	14µM
CCOc1ccc2nc(SCC(=O)N(C)C3CCS(=O)(=O)C3)[nH]c2c1 (stereo unspecified)	n	n	n	n	x
COc1ccccc1-c1cncnc1Nc1ccc(F)cc1	x	x	x	x	n
CCCN1CCC(=O)N([C@H](CSc2ccccc2)c2ccccc2)CC1	u	n	u	u	x
Cc1ccc(C)c(NC(=O)c2ccc3c(=O)n4c(nc3c2)CCC4)c1	15.1µM	n	u	u	x
Cc1ccc(-c2cc(-c3ccc(F)cc3)n[nH]2)c(O)c1	4.3µM	u	4µM	u	x
